Results on 17 compounds are retold here after PubChem BioAssay.

Experiment [1] is described as follows: anti-His antibody binders, primary screen, artefact control for SMM control protein annotation, biochemical, small-molecule microarray, 635 nm fluorescence (AID 1128).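 Note: score merges feature fluorescence with signal-to-noise for each printed compound spot.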 The note with it: anti-His Alexa647 antibody binding, higher = more signal.
For experiment [2], the system named is Human papillomavirus type 1a E7 protein (residues 1-88). Kind of experiment: HPV1a E7 small-molecule binders, primary screen, biochemical, small-molecule microarray, residues 1-88, 635 nm (AID 1129). The note with it: small-molecule microarray binding, fluorescence 635 nm; higher = more signal.
Experiment [3] has as its target Focal adhesion kinase 1 (Homo sapiens) (UniProt Q05397). Kind of experiment: small-molecule microarray binders of FAK, primary screen, biochemical, 635/667 nm fluorescence, BSA, DTT (AID 1130).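 Note: composite of spot emission at 667 nm and signal to noise over triplicate slides.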 The note with it: PTK2 binding, 635 nm fluorescence, higher = more signal.
The subject of experiment [4] is Fibrinogen (Alexa647-labelled). Kind of experiment: fibrinogen binders on compound microarrays, profiling panel, artefact control for SMM control-protein annotation, biochemical, small-molecule microarray, 635/667 nm fluorescence (AID 1131).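 Note: z-score merges 667 nm fluorescence with per-spot signal-to-noise over triplicate slides.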 Particulars: fibrinogen-A647 binding fluorescence, higher = more signal.
Experiment [5] concerns the target Follistatin (Homo sapiens) (UniProt P19883). Kind of experiment: follistatin binders on small-molecule microarrays, primary screen, biochemical, small-molecule microarray, 635/667 nm fluorescence (AID 1132). Particulars: FST binding, 635 nm fluorescence, higher = more signal.
Experiment [6] has as its target Fibroblast growth factor 2 (Homo sapiens) (UniProt P09038). Kind of experiment: FGF2 binders on small-molecule microarrays, primary screen, biochemical, small-molecule microarray, 635/667 nm fluorescence (AID 1133). The note with it: small-molecule microarray binding, FGF2, fluorescence 635/667; higher = more signal.
A short description of experiment [7]: mitochondrial membrane potential change in A549 cells, profiling panel, cell-based, JC-1 fluorescence, basal, 24 h, 100 nL (AID 1138).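 Note: A549 lung adenocarcinoma cells under basal conditions with no added stimulus; test concentration not given here.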 Particulars: higher = more signal.
Experiment [8] deals with Lefty1. The experiment can be described thus: Lefty1 binders on small-molecule microarrays, primary screen, biochemical, small-molecule microarray, 635/667 nm fluorescence (AID 1139). The note with it: small-molecule microarray binding, fluorescence 635/667; higher = more signal.
Experiment [9] has as its system wheat germ agglutinin (Triticum aestivum), Alexa647-labelled. Kind of experiment: wheat germ agglutinin binders on compound microarrays, profiling panel, artefact control for SMM control-protein annotation, biochemical, small-molecule microarray, 635/667 nm fluorescence (AID 1140).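 Note: score merges 667 nm feature emission with signal to noise over triplicate slides.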 The note with it: WGA-A647 binding, 635 nm fluorescence, higher = more signal.
The target in experiment [10] is Luciferin 4-monooxygenase (Photinus pyralis) (UniProt P08659). The experiment can be described thus: firefly luciferase enzyme inhibitors, primary screen, biochemical, luminescence, purified enzyme, 2006 set (AID 1141).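 Note: cell-free assay with purified firefly luciferase at 100 ng per well in PBS; test concentration not given here.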 The note with it: SteadyGlo luminescence, 30 min, higher = more signal, called active from +8 up or from −8 down.
Chain of Luciferin 4-monooxygenase (Photinus pyralis) (P08659 whole entry, looked up): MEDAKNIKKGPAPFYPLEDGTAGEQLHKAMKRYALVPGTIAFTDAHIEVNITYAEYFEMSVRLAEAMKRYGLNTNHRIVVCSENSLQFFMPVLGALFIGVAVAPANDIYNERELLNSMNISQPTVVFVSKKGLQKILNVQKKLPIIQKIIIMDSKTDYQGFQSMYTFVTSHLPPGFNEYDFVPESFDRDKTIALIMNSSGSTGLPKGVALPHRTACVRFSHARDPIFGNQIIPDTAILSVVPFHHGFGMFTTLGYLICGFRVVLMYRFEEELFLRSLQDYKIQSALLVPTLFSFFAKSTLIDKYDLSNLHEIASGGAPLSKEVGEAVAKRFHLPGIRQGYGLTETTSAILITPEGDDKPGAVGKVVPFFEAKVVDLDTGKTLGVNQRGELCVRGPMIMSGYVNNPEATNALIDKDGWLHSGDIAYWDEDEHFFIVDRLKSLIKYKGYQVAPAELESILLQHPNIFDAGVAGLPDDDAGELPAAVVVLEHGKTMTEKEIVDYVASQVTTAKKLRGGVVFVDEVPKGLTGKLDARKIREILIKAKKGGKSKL

Calls of active or inactive are those of the source.

Chain of Focal adhesion kinase 1 (Homo sapiens) (Q05397 whole entry, looked up): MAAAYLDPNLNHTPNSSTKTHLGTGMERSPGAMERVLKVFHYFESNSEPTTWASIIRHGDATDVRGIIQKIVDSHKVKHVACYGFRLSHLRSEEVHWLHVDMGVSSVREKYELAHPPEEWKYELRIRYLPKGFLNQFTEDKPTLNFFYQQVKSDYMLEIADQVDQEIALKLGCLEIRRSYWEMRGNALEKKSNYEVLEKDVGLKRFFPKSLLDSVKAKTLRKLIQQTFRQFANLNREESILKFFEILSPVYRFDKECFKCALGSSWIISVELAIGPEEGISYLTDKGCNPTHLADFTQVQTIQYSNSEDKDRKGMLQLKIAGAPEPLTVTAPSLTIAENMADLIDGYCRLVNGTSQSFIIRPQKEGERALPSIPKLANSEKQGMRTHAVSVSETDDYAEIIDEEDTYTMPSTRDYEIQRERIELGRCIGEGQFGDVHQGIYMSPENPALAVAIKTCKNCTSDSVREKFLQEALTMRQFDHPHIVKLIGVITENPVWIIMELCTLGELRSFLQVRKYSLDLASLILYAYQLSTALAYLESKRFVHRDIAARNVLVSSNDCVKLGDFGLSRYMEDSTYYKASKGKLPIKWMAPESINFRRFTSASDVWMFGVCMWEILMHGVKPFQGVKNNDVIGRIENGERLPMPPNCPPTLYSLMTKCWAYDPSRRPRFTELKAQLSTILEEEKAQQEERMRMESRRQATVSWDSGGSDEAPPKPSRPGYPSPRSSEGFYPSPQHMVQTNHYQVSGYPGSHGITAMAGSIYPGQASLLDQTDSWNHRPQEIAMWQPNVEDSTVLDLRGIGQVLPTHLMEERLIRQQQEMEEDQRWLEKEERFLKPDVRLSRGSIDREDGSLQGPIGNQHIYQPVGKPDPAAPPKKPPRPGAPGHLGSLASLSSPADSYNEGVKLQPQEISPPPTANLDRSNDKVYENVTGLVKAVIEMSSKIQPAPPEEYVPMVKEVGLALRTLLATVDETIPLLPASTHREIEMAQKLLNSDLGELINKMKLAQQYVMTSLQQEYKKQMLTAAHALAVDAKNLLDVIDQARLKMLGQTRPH
Chain of Follistatin (Homo sapiens) (P19883 whole entry, looked up): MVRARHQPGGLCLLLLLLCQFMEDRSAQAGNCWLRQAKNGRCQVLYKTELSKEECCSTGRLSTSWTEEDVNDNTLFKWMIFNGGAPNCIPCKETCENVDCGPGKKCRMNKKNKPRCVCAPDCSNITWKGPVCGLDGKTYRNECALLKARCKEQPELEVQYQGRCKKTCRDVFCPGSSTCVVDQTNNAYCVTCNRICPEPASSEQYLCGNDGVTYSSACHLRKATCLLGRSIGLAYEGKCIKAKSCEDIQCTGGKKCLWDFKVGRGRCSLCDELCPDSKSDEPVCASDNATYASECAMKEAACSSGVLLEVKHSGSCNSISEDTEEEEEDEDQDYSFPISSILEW
Chain of Fibroblast growth factor 2 (Homo sapiens) (P09038 whole entry, looked up): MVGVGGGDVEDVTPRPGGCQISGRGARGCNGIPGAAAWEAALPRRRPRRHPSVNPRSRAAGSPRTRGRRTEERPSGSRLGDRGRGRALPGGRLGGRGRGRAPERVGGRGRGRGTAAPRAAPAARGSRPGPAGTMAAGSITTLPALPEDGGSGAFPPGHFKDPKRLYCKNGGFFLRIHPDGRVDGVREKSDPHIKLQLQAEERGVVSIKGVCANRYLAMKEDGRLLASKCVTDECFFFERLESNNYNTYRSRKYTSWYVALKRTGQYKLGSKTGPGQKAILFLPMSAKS

With `CCOC(=O)C[C@H]1[C@H](OC(=O)c2ccccc2-c2ccccc2)[C@@H](NC(=O)c2ccc3ccccc3n2)c2cc(OCCCO)ccc2N1C(=O)c1ccccc1`, the composite z-score was -0.0974 in [1]; 0.378 in [2]; 0.185 in experiment [3]; 0.322 in experiment [4]; 0.782 in [5]; 0.16 in experiment [6]. The composite z-score in experiment [8] was 0.634; in experiment [9], 0.857. Besides, the z-score was 0.628 in [7] and 0.272 (inactive) in experiment [10].
Turning to `CCCCCN1CC=CC23O[C@@H]4/C=C\CCC(C)OC(=O)C4[C@H]2C(=O)N(CCCCCCO)[C@@H]3C1=O` (stereo not given in full), the composite z-score in experiment [1] is 0.371; in experiment [2], 0.229; in experiment [3] it was 0.0767; in [4], -1.31; in experiment [5], 0.0532; in experiment [6], -0.0946. In addition, the composite z-score is 0.744 in experiment [8] and -0.65 in experiment [9]. The z-score in experiment [7] is 1.03; in experiment [10], 0.0812 (inactive).
Take `O=C1NC(=O)C2C1C=CC(C(O)c1ccccn1)N2Nc1ccc(Cl)cc1Cl` (stereo not given): the composite z-score came to 0.713 in [1]; 0.676 in experiment [2]; 0.473 in experiment [3]; 0.717 in experiment [4]; 0.101 in experiment [5]; 0.0367 in experiment [6]. Besides, the composite z-score in experiment [8] came to 0.181; in experiment [9] it was 1.11. In addition, the z-score in experiment [7] was 1.07; in experiment [10] it was 0.237 (inactive).
In the case of `CCN(CC)c1ccc(N2CC=CC34O[C@@H]5C=CCCOC(=O)C5[C@H]3C(=O)N(CCO)[C@@H]4C2=O)cc1` (stereo not given in full), the composite z-score in experiment [1] was -0.827; in [2], -1.74; in experiment [3], -0.491; in experiment [4] it was -1.21; in experiment [5], -0.722; in [6], -1.01. Also, the composite z-score in experiment [8] is -1; in [9], -0.553. For the same compound, the z-score in experiment [7] is 0.108; in [10] it was -0.643 (inactive).
On to `COCCOC(=O)N1C(=O)[C@@]2(c3cc(C#CCC(C(=O)OC)C(=O)OC)ccc31)[C@H](c1ccc(OCCO)cc1)N1[C@H](c3ccccc3)[C@H](c3ccccc3)OC(=O)[C@H]1[C@@H]2C(=O)Nc1nc2ccccc2s1`, for which the composite z-score in experiment [1] is 0.572; in experiment [2], 1.16; in [3], -0.14; in experiment [4], 0.973; in [5], 1.24; in [6] it was 0.35. The composite z-score in [8] is 1.06; in [9], 0.671. Also, the z-score was -2.17 in [7] and -1.2 (inactive) in [10].
With `C=C(CCCC)C(=O)CC[C@@H](OC(=O)c1cccnc1)c1ccc(OCCO)cc1`, the composite z-score is 0.0583 in [1]; 0.581 in experiment [2]; -0.471 in [3]; -0.0496 in experiment [4]; 1.47 in experiment [5]; 1.56 in experiment [6]. The composite z-score in experiment [8] was 1.57; in [9], 0.363. In addition, the values for the z-score in experiment [7] and in experiment [10] were 0.335 and -3.15 (inactive), respectively.
Regarding `Cc1ccc(F)cc1S(=O)(=O)N[C@@H]1CCN(Cc2cccc3[nH]ccc23)C1`, the composite z-score was 0.134 in experiment [1]; 0.179 in experiment [2]; -0.271 in [3]; -0.383 in [4]; 1.26 in experiment [5]; 0.932 in [6]. In addition, the composite z-score in experiment [8] was 0.69; in experiment [9], -0.227. For the same compound, the z-score in [7] was 0.443; in experiment [10], -0.0287 (inactive).
On to `CO[C@H]1O[C@H](CO)[C@@H](OC(=O)Nc2cccc(F)c2)[C@H](OC(=O)Nc2ccccc2-c2ccccc2)[C@H]1OC(=O)Nc1ccccc1-c1ccccc1`, for which the composite z-score amounted to 2.69 in experiment [1]; 1.28 in [2]; 0.55 in experiment [3]; 0.986 in experiment [4]; 1.32 in [5]; 1.5 in [6]. Further, the composite z-score was 1.14 in experiment [8] and 0.474 in experiment [9]. The z-score in experiment [7] is -0.498; in [10], 0.372 (inactive).
On to `O=C(NCC(O)CO)[C@@]1(CCS(=O)(=O)c2ccccc2)COC(c2ccc(OCCCO)cc2)=N1` (stereo not given in full), for which the composite z-score in experiment [1] turned out to be 2.29; in experiment [2], 1.17; in experiment [3], 0.204; in experiment [4], 0.904; in experiment [5] it was 1.36; in experiment [6], 1.28. Moreover, the composite z-score in experiment [8] is -0.682; in [9] it was 0.41. Moreover, the figures for the z-score in experiment [7] and in [10] were -0.583 and 0.405 (inactive), respectively.
Consider `COCCOC(=O)N1C(=O)[C@@]2(c3cc(C#CCCO)ccc31)[C@H](c1ccccc1OCCO)N1[C@H](c3ccccc3)[C@H](c3ccccc3)OC(=O)[C@H]1[C@@H]2C(=O)N1CCCCCCC1`, for which the composite z-score in experiment [1] worked out at 1.35; in experiment [2], 1.17; in experiment [3], 0.624; in experiment [4], 0.857; in experiment [5], 1.39; in experiment [6], 1.58. In addition, the figures for the composite z-score in experiment [8] and in [9] were 1.65 and 1.14, respectively. For the same compound, the z-score in experiment [7] was -0.383; in experiment [10], -0.0558 (inactive).
With `C=CCC(OC(C)=O)[C@@H]1[C@@H](N(Cc2ccc(-c3cccc(C(F)(F)F)c3)o2)C(=O)Cc2ccc(OC)cc2)c2cc(OCCCO)ccc2N1C(=O)Cc1ccc2ccccc2c1` (stereo not given in full), the composite z-score in experiment [1] is 0.083; in experiment [2], -1.39; in [3], -0.368; in experiment [4], 0.226; in [5], 0.131; in [6] it was -0.501. The composite z-score was -0.27 in [8] and -0.0571 in [9]. In addition, the z-score in experiment [7] was -0.451; in experiment [10] it was 0.149 (inactive).
Take `Cc1nc2cc(Br)ccc2c(=O)n1Cc1cccc(O)c1`: the composite z-score in [1] amounted to 0.391; in experiment [2], 0.941; in experiment [3], 0.872; in experiment [4], 0.539; in experiment [5], 1.38; in [6], 1.81. Besides, the values for the composite z-score in experiment [8] and in experiment [9] were 1.22 and 0.334, respectively. In addition, the z-score was 0.287 in experiment [7] and 6.4 (inactive) in experiment [10].
As for `CCOC(=O)C1=CCN(S(=O)(=O)c2ccc(C)cc2)C1c1ccccc1` (stereo not given), the composite z-score in experiment [1] came out at 0.843; in experiment [2], 1.2; in [3], 0.656; in experiment [4], 0.609; in experiment [5], 0.467; in experiment [6] it was 0.835. For the same compound, the composite z-score in [8] is 0.0842; in experiment [9], 0.652. For the same compound, the figures for the z-score in experiment [7] and in experiment [10] were 0.942 and 1.75 (inactive), respectively.
For `NC(=O)NCC#Cc1ccc2c(c1)[C@]1(C(=O)N2)[C@H](C(=O)N2CCN(c3ncccn3)CC2)[C@H]2C(=O)O[C@H](c3ccccc3)[C@H](c3ccccc3)N2[C@@H]1c1ccc(OCCO)cc1`, the composite z-score in experiment [1] came out at 0.0543; in [2] it was 0.805; in experiment [3], 0.0827; in [4] it was 0.717; in [5], 1.33; in experiment [6] it was 0.517. Besides, the values for the composite z-score in experiment [8] and in experiment [9] were 0.406 and 0.276, respectively. For the same compound, the z-score is -1.18 in [7] and -0.437 (inactive) in [10].
Consider `COC(=O)C1=CC(CCCO)=CC(C)N(Cc2cccc(OC(F)(F)F)c2)C=C1C(=O)OC` (stereo not given), for which the composite z-score in experiment [1] is 0.178; in experiment [2] it was 0.702; in experiment [3], 0.955; in [4], -0.269; in experiment [5] it was -0.278; in [6] it was -0.807. Also, the composite z-score in [8] is -0.0105; in [9], 1.11. Further, the z-score is 0.142 in experiment [7] and 0.347 (inactive) in experiment [10].
Consider `NC(=O)[C@H]1[C@@H]2C(=O)O[C@@H](c3ccccc3)[C@@H](c3ccccc3)N2[C@@H](c2ccc(O)cc2)[C@]12C(=O)Nc1ccc(C#CC3=CCCCC3)cc12`, for which the composite z-score in experiment [1] was 2.5; in [2], 1.2; in [3] it was 0.985; in experiment [4], 0.587; in [5], 0.959; in experiment [6], -0.004. Further, the composite z-score in experiment [8] stood at 0.542; in experiment [9], 0.548. Besides, the z-score was -1.96 in experiment [7] and -0.784 (inactive) in experiment [10].
For the compound `CCOC(=O)C1=C[C@@H](C(C)(C)C)N(S(=O)(=O)c2ccc(C)cc2)[C@H]1c1ccc(C)cc1`, the composite z-score in [1] was 0.505; in experiment [2], 1.16; in experiment [3] it was -0.115; in [4] it was 0.958; in experiment [5], 1.29; in [6] it was 0.949. Besides, the values for the composite z-score in [8] and in [9] were 1.12 and 0.764, respectively. For the same compound, the z-score is 4.52 in experiment [7] and 0.715 (inactive) in experiment [10].
